The values below come from PubChem BioAssay.

The target of test [1] is Albumin (Bos taurus) (UniProt P02769). The test can be described thus: compounds binding labelled BSA control protein – biochemical, small-molecule microarray, Alexa647 label, 635/667 nm fluorescence, artefact control for SMM control protein annotation, profiling panel (AID 1118).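 Also: score merges 667 nm emission intensity and signal-to-noise per printed compound spot.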 Conditions: BSA-A647 binding, fluorescence 635 nm, higher = more signal.
Test [2] can be described thus: probe aXIP binding to arrayed compounds – biochemical, NeuroSMM set, 635/667 nm fluorescence, primary screen (AID 1119).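 Also: probe is the protein aXip251-270 applied at 1 µg/mL to compound-printed slides; binding of probe to printed compounds measured as 667 nm fluorescence plus signal to noise.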 To be noted: small-molecule microarray, higher = more signal, called active from +8 up or from −8 down.
Test [3] can be described thus: probe aNOTCH3 binding on compound microarray – biochemical, small-molecule microarray, 635/667 nm fluorescence, primary screen (AID 1120).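 Also: probe is a biotin-tagged antibody raised against NOTCH3 rather than NOTCH3 protein; score merges spot fluorescence near 667 nm with spot signal to noise.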 Conditions: higher = more signal.
Test [4] is described as follows: probe aNOTCH2 binding on compound microarray – biochemical, small-molecule microarray, 635/667 nm fluorescence, primary screen (AID 1121).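 Also: score merges feature fluorescence read at 667 nm with its signal to noise.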 To be noted: higher = more signal.
In test [5] the target is Carbonic anhydrase 2 (Homo sapiens) (UniProt P00918). Briefly: compounds binding carbonic anhydrase 2 – biochemical, small-molecule microarray, Alexa647-labelled CAII, profiling panel (AID 1122). To be noted: CAII-A647 binding fluorescence, higher = more signal.
The nature of test [6]: COS7 lysate on small-molecule microarray, probe aHis, 635 nm (AID 1123).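 Also: z-score combines 667nm fluorescence intensity with signal-to-noise per printed compound spot.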 To be noted: COS7 cell lysate, fluorescence, higher = more signal.
Test [7] can be described thus: probe aLAP1 signal on lysate-treated microarray – cell lysate, small-molecule microarray, COS7 lysate, primary screen (AID 1124).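 Also: lysate comes from COS7 cells expressing LAP1 and is applied at 0.3 µg/mL; score merges spot fluorescence near 667 nm with signal-to-noise over triplicate slides.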 Conditions: probe aLAP1, fluorescence, higher = more signal.
In test [8] the test system is Sam68 (KHDRBS1). The test can be described thus: compounds binding KHDRBS1 protein – biochemical, small-molecule microarray, 635 nm fluorescence, primary screen (AID 1125).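 Also: score merges 667 nm channel intensity with signal to noise over triplicate slides.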 Conditions: higher = more signal.
For test [9], the system named is Chordin-like protein 2 (CHRDL2). Briefly: compounds binding chordin-like 2 – biochemical, small-molecule microarray, 635 nm fluorescence, primary screen (AID 1126).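 Also: printed compound slides probed with Chrdl2 protein at 4 µg/mL for 1 h at 4 C; score merges 667 nm emission intensity with signal to noise over three replicate slides.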 To be noted: fluorescence 635 nm, higher = more signal.
Test [10] has as its target Concanavalin-A (Canavalia ensiformis) (UniProt P02866). The test can be described thus: compounds binding concanavalin A lectin – biochemical, small-molecule microarray, Alexa647 label, 635 nm, artefact control for SMM control protein annotation, primary screen (AID 1127).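 Also: z combines 667 nm emission intensity with signal-to-noise across three replicate slides.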 Conditions: ConA-A647 binding fluorescence, higher = more signal.
The nature of test [11]: compounds binding Alexa647 anti-His antibody – biochemical, small-molecule microarray, 635 nm fluorescence, artefact control for SMM control protein annotation, primary screen (AID 1128).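 Also: score merges feature fluorescence with signal-to-noise for each printed compound spot.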 To be noted: higher = more signal.
The subject of test [12] is Human papillomavirus type 1a E7 protein (residues 1-88). The test can be described thus: HPV1a E7 small-molecule binders, primary screen, biochemical, small-molecule microarray, residues 1-88, 635 nm (AID 1129). To be noted: small-molecule microarray binding, fluorescence 635 nm; higher = more signal.
For test [13], the target named is Focal adhesion kinase 1 (Homo sapiens) (UniProt Q05397). Briefly: PTK2 protein binding on printed compound slides – biochemical, small-molecule microarray, 635/667 nm fluorescence, BSA, DTT, primary screen (AID 1130).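 Also: composite of spot emission at 667 nm and signal to noise over triplicate slides.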 To be noted: 635 nm fluorescence, higher = more signal.
The test system of test [14] is Fibrinogen (Alexa647-labelled). Briefly: Alexa647-fibrinogen binding to printed small molecules – biochemical, small-molecule microarray, 635/667 nm fluorescence, artefact control for SMM control-protein annotation, profiling panel (AID 1131).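 Also: z-score merges 667 nm fluorescence with per-spot signal-to-noise over triplicate slides.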 Conditions: fibrinogen-A647 binding fluorescence, higher = more signal.
The target in test [15] is Follistatin (Homo sapiens) (UniProt P19883). Briefly: FST protein binding to printed compounds – biochemical, small-molecule microarray, 635/667 nm fluorescence, primary screen (AID 1132). Conditions: 635 nm fluorescence, higher = more signal.
Test [16] addresses Fibroblast growth factor 2 (Homo sapiens) (UniProt P09038). Briefly: basic fibroblast growth factor binding to printed compounds – biochemical, small-molecule microarray, 635/667 nm fluorescence, primary screen (AID 1133). To be noted: FGF2, fluorescence 635/667, higher = more signal.
Test [17] is described as follows: JC-1 mitochondrial potential readout, lung cancer cells – cell-based, A549, JC-1 fluorescence, basal, 24 h, 100 nL, profiling panel (AID 1138).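 Also: A549 lung adenocarcinoma cells under basal conditions with no added stimulus; test concentration not given here.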 To be noted: higher = more signal.
Test [18] relates to Lefty1. Briefly: Lefty1 protein binding to printed compounds – biochemical, small-molecule microarray, 635/667 nm fluorescence, primary screen (AID 1139). Conditions: fluorescence 635/667, higher = more signal.
In test [19] the test system is wheat germ agglutinin (Triticum aestivum), Alexa647-labelled. The test can be described thus: Alexa647-WGA lectin binding to printed small molecules – biochemical, small-molecule microarray, 635/667 nm fluorescence, artefact control for SMM control-protein annotation, profiling panel (AID 1140).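 Also: score merges 667 nm feature emission with signal to noise over triplicate slides.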 To be noted: WGA-A647 binding, 635 nm fluorescence, higher = more signal.

Test [20] concerns the target Luciferin 4-monooxygenase (Photinus pyralis) (UniProt P08659). Briefly: inhibition of purified Photinus pyralis luciferase – biochemical, luminescence, purified enzyme, 2006 set, primary screen (AID 1141).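 Also: cell-free assay with purified firefly luciferase at 100 ng per well in PBS; test concentration not given here.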 Conditions: purified firefly luciferase, SteadyGlo luminescence, 30 min; higher = more signal, called active from +8 up or from −8 down.

Activity calls are given as the source filed them.

Chain of Focal adhesion kinase 1 (Homo sapiens) (Q05397 whole entry, looked up): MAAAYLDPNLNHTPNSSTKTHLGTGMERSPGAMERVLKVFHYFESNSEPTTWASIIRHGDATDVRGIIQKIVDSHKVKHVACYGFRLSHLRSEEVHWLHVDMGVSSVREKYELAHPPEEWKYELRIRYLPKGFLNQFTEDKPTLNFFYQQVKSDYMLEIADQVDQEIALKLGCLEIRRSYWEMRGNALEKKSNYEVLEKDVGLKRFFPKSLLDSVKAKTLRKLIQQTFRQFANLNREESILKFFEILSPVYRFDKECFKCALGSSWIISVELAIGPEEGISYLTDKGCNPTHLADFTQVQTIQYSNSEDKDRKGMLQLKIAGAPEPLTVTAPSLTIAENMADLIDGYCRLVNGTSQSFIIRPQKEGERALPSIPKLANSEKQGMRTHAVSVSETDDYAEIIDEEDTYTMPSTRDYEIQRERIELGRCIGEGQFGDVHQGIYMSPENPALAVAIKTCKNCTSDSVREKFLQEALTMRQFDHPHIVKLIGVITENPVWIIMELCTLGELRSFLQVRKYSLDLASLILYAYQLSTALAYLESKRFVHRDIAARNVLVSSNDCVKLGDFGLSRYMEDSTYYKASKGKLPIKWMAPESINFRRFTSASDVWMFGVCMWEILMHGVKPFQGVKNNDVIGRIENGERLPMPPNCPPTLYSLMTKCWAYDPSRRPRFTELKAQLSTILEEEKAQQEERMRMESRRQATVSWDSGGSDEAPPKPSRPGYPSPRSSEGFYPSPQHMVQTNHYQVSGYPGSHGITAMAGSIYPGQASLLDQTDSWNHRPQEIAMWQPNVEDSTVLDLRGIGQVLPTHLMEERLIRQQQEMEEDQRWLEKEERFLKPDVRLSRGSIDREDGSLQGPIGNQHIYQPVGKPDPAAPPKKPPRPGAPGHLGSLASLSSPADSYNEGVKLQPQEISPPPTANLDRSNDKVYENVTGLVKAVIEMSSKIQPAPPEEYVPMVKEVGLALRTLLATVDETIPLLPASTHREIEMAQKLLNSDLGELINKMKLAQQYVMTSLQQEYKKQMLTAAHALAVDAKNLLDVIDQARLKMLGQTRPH
Chain of Albumin (Bos taurus) (P02769 whole entry, looked up): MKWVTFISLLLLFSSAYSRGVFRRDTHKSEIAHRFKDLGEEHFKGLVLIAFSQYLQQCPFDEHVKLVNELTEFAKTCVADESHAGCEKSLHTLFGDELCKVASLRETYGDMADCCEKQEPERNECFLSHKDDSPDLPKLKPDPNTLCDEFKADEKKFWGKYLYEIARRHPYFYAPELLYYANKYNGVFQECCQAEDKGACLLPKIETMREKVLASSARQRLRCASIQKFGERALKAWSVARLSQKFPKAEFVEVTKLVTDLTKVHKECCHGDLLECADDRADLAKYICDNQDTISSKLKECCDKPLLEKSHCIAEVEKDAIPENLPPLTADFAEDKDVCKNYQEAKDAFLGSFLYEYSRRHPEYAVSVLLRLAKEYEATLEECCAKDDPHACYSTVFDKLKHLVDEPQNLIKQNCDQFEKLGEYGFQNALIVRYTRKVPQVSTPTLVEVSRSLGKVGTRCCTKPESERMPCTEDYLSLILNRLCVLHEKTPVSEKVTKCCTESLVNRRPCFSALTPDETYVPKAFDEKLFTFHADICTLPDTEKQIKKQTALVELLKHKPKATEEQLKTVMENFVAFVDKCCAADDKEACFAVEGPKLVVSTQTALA
Chain of Fibroblast growth factor 2 (Homo sapiens) (P09038 whole entry, looked up): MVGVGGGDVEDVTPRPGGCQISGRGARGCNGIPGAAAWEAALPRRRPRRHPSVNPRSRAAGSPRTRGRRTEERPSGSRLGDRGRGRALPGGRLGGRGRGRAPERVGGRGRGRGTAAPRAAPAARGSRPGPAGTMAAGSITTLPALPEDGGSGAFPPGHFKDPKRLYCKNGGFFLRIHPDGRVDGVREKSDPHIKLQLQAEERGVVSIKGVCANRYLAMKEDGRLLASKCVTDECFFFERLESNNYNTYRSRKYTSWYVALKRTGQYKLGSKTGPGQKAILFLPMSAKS
Chain of Luciferin 4-monooxygenase (Photinus pyralis) (P08659 whole entry, looked up): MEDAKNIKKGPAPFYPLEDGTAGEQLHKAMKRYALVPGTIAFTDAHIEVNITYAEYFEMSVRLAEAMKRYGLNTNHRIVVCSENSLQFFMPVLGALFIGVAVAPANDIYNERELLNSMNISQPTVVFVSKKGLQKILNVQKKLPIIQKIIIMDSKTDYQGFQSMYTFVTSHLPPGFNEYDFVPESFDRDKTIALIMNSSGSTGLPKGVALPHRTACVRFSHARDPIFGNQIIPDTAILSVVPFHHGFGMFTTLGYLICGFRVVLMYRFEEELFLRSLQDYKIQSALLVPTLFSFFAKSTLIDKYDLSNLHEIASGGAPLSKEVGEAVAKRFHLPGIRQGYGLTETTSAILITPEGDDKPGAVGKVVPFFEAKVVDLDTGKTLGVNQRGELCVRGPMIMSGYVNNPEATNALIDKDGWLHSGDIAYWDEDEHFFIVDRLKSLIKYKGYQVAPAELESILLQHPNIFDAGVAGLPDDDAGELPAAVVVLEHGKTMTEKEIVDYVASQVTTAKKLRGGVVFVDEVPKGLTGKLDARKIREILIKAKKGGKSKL
Chain of Concanavalin-A (Canavalia ensiformis) (P02866 whole entry, looked up): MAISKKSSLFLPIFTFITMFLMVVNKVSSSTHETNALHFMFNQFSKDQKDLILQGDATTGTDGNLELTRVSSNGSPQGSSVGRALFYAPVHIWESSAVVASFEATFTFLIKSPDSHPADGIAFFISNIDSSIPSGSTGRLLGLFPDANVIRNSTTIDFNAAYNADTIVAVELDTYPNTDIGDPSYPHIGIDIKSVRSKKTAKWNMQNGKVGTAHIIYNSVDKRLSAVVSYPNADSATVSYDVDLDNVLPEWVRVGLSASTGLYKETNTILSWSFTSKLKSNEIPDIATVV
Chain of Follistatin (Homo sapiens) (P19883 whole entry, looked up): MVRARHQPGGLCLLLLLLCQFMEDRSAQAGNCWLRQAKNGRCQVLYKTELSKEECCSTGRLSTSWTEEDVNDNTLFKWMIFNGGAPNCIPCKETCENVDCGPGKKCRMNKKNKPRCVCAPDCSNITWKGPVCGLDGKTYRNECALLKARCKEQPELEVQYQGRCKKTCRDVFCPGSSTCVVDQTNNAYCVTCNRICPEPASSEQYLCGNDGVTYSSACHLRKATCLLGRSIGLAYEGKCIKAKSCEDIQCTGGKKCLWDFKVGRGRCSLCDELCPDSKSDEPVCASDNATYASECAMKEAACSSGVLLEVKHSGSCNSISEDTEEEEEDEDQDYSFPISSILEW

In the case of `CCOC(=O)[C@H]1[C@@H]2C(=O)N3CCC[C@H]3[C@H](O[Si](C(C)C)(C(C)C)C(C)C)[C@H]2C=C2CCN(S(=O)(=O)c3ccc(C)cc3)C[C@H]21`, the composite z-score in test [1] is 0.603; in [3] it was 0.0208; in test [4], -0.112; in [5], 0.481; in test [6], 1.15; in test [7] it was 0.171. For the same compound, the composite z-score in test [8] was 1.3; in [9], 0.484; in test [10] it was 1.12; in test [11], 0.173; in test [12] it was 0.837; in [13], -0.268. Besides, the composite z-score was 0.938 in [14]; 0.727 in test [15]; 0.143 in test [16]; 0.672 in test [18]; 0.255 in test [19]. In addition, the composite Z-score in test [2] was 0.156 (inactive). The z-score is 1.8 in test [17] and -0.404 (inactive) in test [20].

Turning to `C=CCC(OC(C)=O)[C@@H]1[C@@H](N(Cc2cccc3ccccc23)C(=O)Cc2ccc(F)cc2)c2cc(OCCCO)ccc2N1C(=O)c1ccc2ccccc2n1` (stereo not given in full), the composite z-score in test [1] is -0.0728; in test [3] it was -0.0125; in test [4], 0.0156; in [5], 0.409; in [6] it was 0.0549; in [7], 0.398. Further, the composite z-score in test [8] is -0.301; in [9], 0.192; in [10], 0.483; in test [11], -0.478; in test [12], -0.0554; in test [13] it was -0.122. The composite z-score in [14] is 0.0688; in test [15], 0.187; in test [16] it was 0.386; in [18], -0.553; in test [19], 0.748. Besides, in test [2], the composite Z-score is -0.486 (inactive). For the same compound, the z-score in test [17] is -0.0984; in [20], 0.0778 (inactive).

As for `C=CCC(OC(C)=O)[C@@H]1[C@@H](N(Cc2ccc(-c3cccc(C(F)(F)F)c3)o2)C(=O)c2ccc(-c3ccccc3)cc2)c2cc(OCCCO)ccc2N1C(=O)c1ccc2ccccc2n1` (stereo not given in full), the composite z-score is -0.267 in test [1]; -0.0077 in test [3]; 0.357 in test [4]; -0.232 in [5]; 0.266 in test [6]; -0.154 in test [7]. For the same compound, the composite z-score in test [8] was -0.734; in [9] it was 0.198; in test [10], -0.458; in test [11], 0.445; in test [12] it was -0.507; in [13] it was 0.0509. Further, the composite z-score in [14] is 0.401; in test [15], 0.772; in [16] it was -0.0036; in [18], 0.149; in test [19], -0.0763. The composite Z-score in test [2] was -0.219 (inactive). The z-score in test [17] is 0.404; in [20] it was 0.141 (inactive).

`COC(=O)[C@@]1(Cc2ccccc2)[C@H]2c3cc(C(=O)N(C)C)n(CCN4CNCC4=O)c3C[C@H]2CN1C(=O)c1ccccc1`: the composite z-score in test [1] was 0.984; in [3] it was 0.571; in test [4], 0.37; in [5], 0.826; in test [6], -0.325; in test [7], 1.26. Further, the composite z-score in [8] was -0.764; in test [9] it was -1.16; in test [10], -1.42; in test [11] it was 3.19; in test [12], 0.644; in [13], -0.619. Further, the composite z-score in [14] was -1.2; in test [15] it was -0.64; in [16], -0.8; in test [18] it was -2.13; in test [19], 1.45. Moreover, the composite Z-score in [2] is 0.0052 (inactive). Also, the z-score in test [17] is 0.697; in test [20], 0.394 (inactive).

As to `O=C(N1CCCCC1)[C@@]1(CCS(=O)(=O)c2ccccc2)COC(c2ccc(OCCCO)cc2)=N1`, the composite z-score amounted to 0.107 in test [1]; 0.289 in test [3]; 0.207 in [4]; 0.582 in test [5]; 2.66 in [6]; 0.729 in test [7]. Besides, the composite z-score in test [8] worked out at 1.31; in test [9], 0.225; in test [10] it was 1.1; in test [11], 2.55; in [12], 1.22; in test [13] it was 0.298. The composite z-score was 0.839 in test [14]; 1.4 in test [15]; 1.52 in [16]; 0.126 in test [18]; 0.848 in [19]. The composite Z-score in test [2] is 0.674 (inactive). The z-score is 0.32 in test [17] and -0.0825 (inactive) in test [20].

Turning to `[N-]=[N+]=NCc1ccccc1[C@H]1OC(c2ccc(OCCCO)cc2)=N[C@@]1(CCS(=O)(=O)c1ccccc1)C(=O)N1CCCCC1`, the composite z-score in [1] came out at 1.05; in [3], 0.268; in test [4] it was 0.0562; in test [5], 0.753; in test [6], 2.83; in [7] it was 0.512. Also, the composite z-score in test [8] is 1.31; in test [9], -0.565; in test [10] it was 1.2; in test [11] it was 2.98; in test [12], 1.23; in test [13], 1.12. Also, the composite z-score was 1.02 in [14]; 1.1 in test [15]; 0.227 in test [16]; 0.53 in test [18]; 1.44 in [19]. Further, in test [2], the composite Z-score was 0.32 (inactive). Further, the z-score was -1.16 in test [17] and -0.844 (inactive) in test [20].

In the case of `O=C1C2C=CC(C(O)c3ccc(Br)cc3)N(Nc3ccccc3F)C2C(=O)N1c1ccccc1` (stereo not given), the composite z-score in test [1] is 0.826; in test [3] it was -0.038; in test [4] it was -0.126; in test [5], 0.762; in test [6], 1.58; in test [7] it was 0.358. The composite z-score was 0.68 in test [8]; 0.0957 in [9]; 0.667 in test [10]; 2.57 in test [11]; 0.992 in [12]; -0.312 in [13]. Besides, the composite z-score in test [14] was 0.967; in test [15] it was 0.0288; in test [16], -0.265; in [18] it was -0.107; in test [19], 0.672. Moreover, the composite Z-score in test [2] was 0.0051 (inactive). Besides, the z-score in test [17] is 0.147; in test [20], 1.71 (inactive).

Regarding `C=CCC(OC(C)=O)[C@@H]1[C@@H](N(Cc2cc3ccccc3o2)C(=O)c2ccc(-c3ccccc3)cc2)c2cc(OCCCO)ccc2N1C(=O)c1ccc2ccccc2c1` (stereo not given in full), the composite z-score in test [1] was 0.0005; in test [3], -0.154; in test [4], -0.106; in test [5], -0.105; in [6], 0.612; in test [7], 0.0944. For the same compound, the composite z-score in [8] was 0.095; in test [9] it was 0.0295; in test [10], -0.0066; in test [11], 0.0895; in test [12], 0.0833; in test [13], -0.394. The composite z-score is 0.394 in [14]; 0.874 in [15]; -0.198 in [16]; 0.795 in test [18]; 0.196 in test [19]. The composite Z-score in test [2] was 0.142 (inactive). For the same compound, the z-score in [17] was 1.26; in test [20], -0.455 (inactive).
